Screening results as filed in PubChem BioAssay.
ST2 IL33 inh: blocks human ST2 binding to IL-33 | Q01638 | AlphaLISA ST2-Fc/biotin-IL-33 interaction, 1 h | inhibition, % for hits at 17 µM | actives 2.3% (n = 78,000) | AID 1259354; in the data active means inhibition above about 30%
Target sequence (Q01638 whole entry, looked up): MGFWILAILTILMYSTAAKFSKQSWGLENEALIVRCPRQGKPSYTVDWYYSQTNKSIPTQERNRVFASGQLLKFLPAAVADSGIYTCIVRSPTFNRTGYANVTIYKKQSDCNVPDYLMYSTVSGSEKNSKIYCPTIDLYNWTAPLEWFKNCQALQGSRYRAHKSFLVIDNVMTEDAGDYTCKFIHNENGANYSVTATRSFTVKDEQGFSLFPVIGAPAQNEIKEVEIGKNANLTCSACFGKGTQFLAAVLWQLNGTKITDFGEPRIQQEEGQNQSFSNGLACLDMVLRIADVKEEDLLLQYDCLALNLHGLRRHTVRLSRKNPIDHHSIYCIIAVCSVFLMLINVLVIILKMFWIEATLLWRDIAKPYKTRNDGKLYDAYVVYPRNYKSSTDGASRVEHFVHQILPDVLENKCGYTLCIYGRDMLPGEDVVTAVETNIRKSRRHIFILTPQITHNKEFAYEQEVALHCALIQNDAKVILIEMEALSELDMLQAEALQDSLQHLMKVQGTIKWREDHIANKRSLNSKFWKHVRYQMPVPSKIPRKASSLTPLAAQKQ
An asterisk follows results filed as active; i = inactive; ! = not active in a repeat. The full list was thinned out, with hits kept by preference.

SMILES | ST2 IL33 inh
Cc1ccc(C)c(CN2C(=O)CSc3ccc(C(=O)NC4CCCC4)cc32)c1 | i
CCN(CC)CN1C(=O)C(=Nc2cccc(C(F)(F)F)c2)c2ccccc21 | 32%*
Cc1cccc(N2C(=O)CSC2c2ccccc2)c1 (stereo not drawn) | i
Cc1ccc2oc(-c3ccc(NC(=O)c4cccnc4)cc3O)nc2c1 | i
CC1=C(C)CC(C(=O)Nc2ccc(S(=O)(=O)N3CCOCC3)cc2)C(C(=O)O)C1 (stereo not drawn) | i
CCC(C)NC(=O)CSc1nc2ccccc2c2nc3ccccc3n12 (stereo not drawn) | i
COc1cccc(CNc2ccc3c(c2)ncn3C)c1OC | i
O=c1oc(-c2ccccc2)nc2sc3c(c12)CCCCC3 | 36%*
O=C(COc1cc(Cl)ccc1Cl)Nc1ccccc1C(F)(F)F | i
Cc1c(C(=O)NC2CCCC2)oc2ccc(S(=O)(=O)N3CCOCC3)cc12 | i
Cc1nc(C)c(C(=O)N(CC2CCN(Cc3ccccc3C)CC2)CC2CCCO2)s1 (stereo not drawn) | i
CN(C)c1ncccc1CNC(=O)C1(Cn2ccnc2)CC1 | i
COc1ccc(N2C(=O)C(O)=CC2(OC)c2ccccc2)cc1 (stereo not drawn) | 45%*
Cc1cccc(Cc2c(C)nc3nc(SCC(=O)NC4CC4)nn3c2C)c1 | i
O=C(CN1C(=O)/C(=C/c2ccccc2F)Sc2ccccc21)NCc1ccco1 | i
CCOc1ccc(-c2cc3cc(OC)c(OC)cc3c(CC)n2)cc1 | i
O=C(C1CCOC1)N(Cc1cccnc1)CC1CCN(C2CCCC2)CC1 (stereo not drawn) | i
CC(=O)c1cc(CC(=O)NC2CCCN(CCc3ccccc3)C2)cs1 (stereo not drawn) | i
CCOc1ccc(-c2cn3ccsc3n2)cc1 | i
CCN1CCN(C(=O)c2cn(CC)c(=O)c3cc(OC)c(OC)cc23)CC1 | i
Cc1cccc(C)c1NC(=O)c1ccco1 | i
Cc1ccc(/C=C2/SC(=Nc3ccccc3)NC2=O)c(C)c1 | 35%*
CCN(CC)Cc1cnc2c(C(=O)NC3CCc4ccccc43)cnn2c1 (stereo not drawn) | i
CC[C@H]1CN(C(=O)C2CCN(C(=O)c3ccncc3)CC2)CC[C@@]1(C)O | i
CCOC(=O)Cn1c(=N)n(CCN(CC)CC)c2ccccc21 | i
SMILES | ST2 IL33 inh
NC(=O)c1cccn1Cc1cccc(Cl)c1 | i
Cc1ccccc1C(=O)Nc1cc2cccc([N+](=O)[O-])c2oc1=O | i
CCOC(=O)C1C(=O)C=C(c2cccs2)CC1c1ccc(OC)c(OC)c1 (stereo not drawn) | i
Cc1ccc(C2=NN(C(=O)CCC(=O)O)C(c3ccc(Br)cc3)C2)cc1 (stereo not drawn) | 38%*!
COc1ccc(/C=c2\sc3n(c2=O)CN(c2cccc(F)c2)CN=3)cc1 | 35%*
COc1cccc(OCCn2c(C(F)(F)F)nc3ccccc32)c1 | i
COc1ccc(/C=c2\sc3n(c2=O)CN(c2cccc(F)c2)CN=3)cc1OC | i
CCC1(CC)OC(c2cccn2-c2ccc([N+](=O)[O-])cc2)Nc2ccccc21 (stereo not drawn) | 54%*
CCOc1ccc(C(=O)Nc2ccc3nn(-c4ccc(OC)c(Cl)c4)nc3c2)cc1[N+](=O)[O-] | 40%*
CCCNS(=O)(=O)c1ccc(OC)c(OC)c1 | i
O=S(=O)(NCc1nc2cccnc2n1Cc1ccccc1)c1ccc(Cl)cc1 | i
COc1ccccc1/C=C/C1=NC(=C\c2ccccc2)/C(=O)O1 | 38%*
Cc1ccccc1Cn1c(-c2ccccc2F)nc2ccccc2c1=O | i
Cc1ccc(-c2csc(/C(C#N)=C/c3ccccc3[N+](=O)[O-])n2)c(C)c1 | 57%*
COc1cc(-c2oc(-c3ccc(O)c(OC)c3)c(C)c2C)ccc1O | i
CC[C@H]1CN(C(=O)C(C)(C)C)CC[C@H]1CC(=O)N1CCOCC1 | i
COc1ccc2nc3oc(C(=O)N4CCOCC4)cc3cc2c1 | i
CCOc1ccc(NC(=O)CSc2nc3c(c(=O)n2-c2ccc(Cl)cc2)SCC3)cc1 | i
COc1ccc(CNN)c(OC)c1 | i
Cc1ccc(NC(=O)CCN2C(=O)S/C(=C\c3ccccc3)C2=O)cc1 | i
O=c1cc(-c2ccc(O)cc2)oc2ccccc12 | i
CC(=O)c1[nH]c(C)c(C(=O)N2CC[C@@H](c3sccc3C)[C@H](O)C2)c1C | i
CC1(C)COC(=O)C1OC(=O)c1ccccc1C(=O)O (stereo not drawn) | i
Cc1ccc(-c2noc(CCC(=O)N(C)c3ccc(Cl)cc3)n2)cc1 | i
O=C(NC1c2ccccc2-c2ccccc21)C1CCC(=O)N(Cc2ccc(Cl)cc2)C1 (stereo not drawn) | i
SMILES | ST2 IL33 inh
CN(C)[C@H]1CCN(c2ccnc(C(=O)NCc3ccco3)c2)C1 | i
CCCSc1nc2c(c(=O)n1-c1ccc(F)cc1)SCC2 | i
COC(=O)C1=C(NC(=O)c2ccc(Cc3ccccc3)cc2)CCS1 | 31%*
Cn1nc(C(=O)Nc2cccc(Br)c2)cc1C(=O)Nc1cccc(Br)c1 | i
O=C(NC[C@H]1O[C@@H](CO)[C@@H](O)[C@H]1N1CCN(c2ccc(F)cc2)CC1)c1cccc(F)c1 | i
COc1ccc(Nc2ncnc(N)c2[N+](=O)[O-])cc1OC | i
